# According to PubChem BioAssay (Tox21):
# Records with an inconclusive call do not appear. A call without a number means that no potency is given here. Values without a mark were called inactive. Activity calls are given as the source filed them. The call rests on the fitted dose curve; in most records, active means well fitted activation curve with a large enough effect in the repeat runs; inconclusive means weak or mixed curves, or effect the other way; inactive means no such curve, though single readings can be large or run the other way.
# Assay: qHTS assay to identify small molecule agonists of the retinoic acid receptor (RAR) signaling pathway (AID 1159553)
# Conditions: C3RL4 RARE luciferase reporter, agonist, 6 h; activation: at 73.3 µM (top of the series) unless noted
# Description: National Center for Advancing Translational Sciences [NCATS] NIH Chemical Genomics Center [NCGC] U.S. Environmental Protection Agency [EPA] National Institutes of Environmental Health Sciences [NIEHS] National Toxicology Program [NTP] Assay overview: All-trans Retinoic acid (atRA) is the potent natural metabolite of retinol and plays an important role in normal embryonic development and maintenance of cellular phenotype in adult animals. atRA is the activating ligand for the retinoic acid receptors (RARs) which form heterodimers with retinoid X receptors (RXRs) on the retinoic acid response element (RARE). Through activation of the RAR/RXRs nuclear receptors, atRA regulates the transcription of a large number of protein-coding genes and regulatory RNAs. Intracellular levels of atRA are controlled by the retinol signaling pathway (RSP) that regulates the biosynthesis and catabolism of atRA to maintain physiological levels. Chemicals that interfere with the RSP can cause abnormal intracellular levels of atRA and therefore are potential developmental toxicants. To assess compounds for the potential adverse effect on embryonic development through interfering with retinol signaling, a cell-based RARE luciferase reporter gene assay was used. C3RL4 cell line (OARSA/CFSAN/FDA, Laurel, MD) was used to screen Tox21 10K compound library for identifying activators of the RSP.
# Assay Protocol Summary: C3RL4 cells were seeded at 1,000/well in 5 uL of assay medium into white solid 1,536-well tissue culture plates (Greiner Bio-One North America Inc. Monroe, NC) using a Multidrop Combi (Thermo Scientific, Waltham, MA) dispenser. After incubation at 37 C and 5% CO2 for an overnight, 23 nL of compounds dissolved in DMSO, positive control or DMSO only were transferred by a Pintool station (Kalypsys, San Diego, CA). After 6 hr incubation at 37 C and 5% CO2, 5 uL of Amplite Luciferase reagent (AAT Bioquest Inc. Sunnyvale, CA) was added to each assay plate using a Flying Reagent Dispenser (FRD) (Aurora Discovery, San Diego, CA). Luminescence was quantified on a ViewLux plate reader (PerkinElmer, Waltham, MA) after 30 min incubation at room temperature.
# Potency means the concentration at half of the fitted maximal effect.
Structure (SMILES),Potency,activation
CC(C)N1C(=O)c2ccccc2NS1(=O)=O,inactive,–
BrCCBr,inactive,–
Cc1ccc(N)cc1Cl,inactive,–
NCCc1ccc(O)cc1,inactive,–
Clc1ccc(Cl)cc1,inactive,–
CCOP(=S)(OCC)SCCSCC,inactive,–
CCOP(OCC)OCC,inactive,–
Clc1cccc(Cl)c1Cl,–,0.0902%
CCCCCCCCCl,–,-0.05% [at 94.8 µM]
Nc1ccccc1C(=O)O,inactive,–
CCCN(CCC)N=O,–,0.684%
Cc1ccccc1O,inactive,–
CC(C)(Cl)Cl,inactive,–
OC(O)C(Cl)(Cl)Cl,inactive,–
Cc1cccc([N+](=O)[O-])c1,–,0.605%
[O-][Cl+2]([O-])O,–,-0.679%
CC(C)OC(=O)Nc1cccc(Cl)c1,6.11 µM (active),–
NCC(O)c1ccc(O)cc1 (stereo not given),inactive,–
CN1C(=O)CN=C(c2ccccc2)c2cc(Cl)ccc21,inactive,–
O=c1[nH]c2ccccc2c(=O)o1,inactive,–

Structure (SMILES),Potency,activation
Nc1ccc(Br)cc1,–,11.1%
Cn1cc(-c2ccccc2)c(=O)c(-c2cccc(C(F)(F)F)c2)c1,inactive,–
O=S(=O)(c1ccc(Cl)cc1)c1cc(Cl)c(Cl)cc1Cl,–,-11.4%
Cc1[nH]c(=O)n(C(C)(C)C)c(=O)c1Cl,inactive,–
CN=C=S,inactive,–
c1ccc2c(c1)Oc1ccccc1O2,inactive,–
Cc1cc(-c2cc(C)c(N)c(C)c2)cc(C)c1N,–,-1.75%
CC(C#N)CCC#N (stereo not given),inactive,–
CC(C)C#N,inactive,–
O=c1n(Cl)c(=O)n(Cl)c(=O)n1Cl,inactive,–
O=S(=O)(c1ccc(O)cc1)c1ccc(O)cc1,inactive,–
CC(C)C1(C)N=C(c2nc3ccccc3cc2C(=O)O)NC1=O (stereo not given),inactive,–
O=NN1CCCCCCC1,inactive,–
CC(Br)C(=O)O (stereo not given),–,-2.56% [at 94.8 µM]
CCC(C)(CC)c1cc(NC(=O)c2c(OC)cccc2OC)on1,inactive,–
Nc1ccc(Cc2ccc(N)cc2)cc1,–,6.45%
CC(Oc1ccc(Cl)cc1Cl)C(=O)O (stereo not given),inactive,–
CCOC(=O)c1ccccc1C(=O)OCC,inactive,–
COP(N)(=O)SC (stereo not given),–,1.65%
C#CC(C)(C)NC(=O)c1cc(Cl)cc(Cl)c1,inactive,–
